Screening results (PubChem BioAssay)
proKLK7 act = activators of human kallikrein-7 zymogen; P49862; purified proKLK7, EDANS-DABCYL substrate fluorescence; 100% is mature enzyme control, 0% vehicle; activation, % at 7 µM; 370,000 tested, 0.9% active; AID 652039;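 active = activation above the mean of all tested compounds plus 3 SD, computed per campaign excluding outliers beyond control limits, cut at about 13% in these data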
ADAM17 inh = ADAM17 inhibition, QFRET primary screen; recombinant ADAM17, EDANS/DABCYL FRET peptide cleavage; P78536; inhibition, % at 6.95 µM; 370,000 tested, 0.83% active;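 active = inhibition above the mean of compounds lying between control limits plus 3 SD, set per campaign, cut at about 8.5% in these data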;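 note: 0% = DMSO-only wells as the low control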
ADAM10 inh = inhibitors of human ADAM10 | recombinant ADAM10, EDANS/DABCYL FRET peptide cleavage, 3 h | inhibition, % at 7 µM | 370,000 tested, 0.62% active | AID 720582;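 active = inhibition above a per-campaign cutoff equal to the mean of compounds falling between control-based bounds plus 3 SD, cut at about 20% in these data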;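 note: 0% = DMSO wells while the 100% control is not disclosed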
Target sequence (O14672 214-748 limits assumed): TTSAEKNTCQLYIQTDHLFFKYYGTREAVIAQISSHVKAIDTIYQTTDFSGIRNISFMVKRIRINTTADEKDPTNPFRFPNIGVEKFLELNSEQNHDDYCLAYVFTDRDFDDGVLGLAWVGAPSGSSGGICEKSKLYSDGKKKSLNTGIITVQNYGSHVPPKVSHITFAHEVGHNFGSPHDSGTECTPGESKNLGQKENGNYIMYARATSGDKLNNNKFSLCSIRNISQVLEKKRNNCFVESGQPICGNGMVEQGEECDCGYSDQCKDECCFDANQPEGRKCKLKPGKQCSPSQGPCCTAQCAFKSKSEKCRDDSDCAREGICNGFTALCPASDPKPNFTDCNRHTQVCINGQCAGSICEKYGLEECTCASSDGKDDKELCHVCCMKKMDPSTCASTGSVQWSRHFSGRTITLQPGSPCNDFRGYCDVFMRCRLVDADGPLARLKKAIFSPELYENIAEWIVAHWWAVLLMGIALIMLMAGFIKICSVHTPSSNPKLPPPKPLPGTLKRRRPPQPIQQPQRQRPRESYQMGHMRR
sPLA2-III inh = Blocks human group III sPLA2 activity | QFRET BODIPY PC-A2 liposome hydrolysis, fluorescence | inhibition, % at 12.2 µM | 370,000 tested, 0.56% active | AID 743126;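 active = inhibition above mean plus 3 SD of compounds lying within the high and low control bounds, cut at about 19% in these data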;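 note: 0% = median of test compound wells and 100% = no enzyme DMSO wells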
NRP1-CendR mod = modulators of CendR peptide binding to human neuropilin-1; O14786; FAM-RPARPAR peptide binding to NRP-1, fluorescence polarization; inhibition, % at 25 µM; 360,000 tested, 0.85% active; AID 602438;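 active = inhibition or corrected inhibition above about 18%, plus a signal ratio from 0.5 to 1.5, limit read from the data, passing the limit was not always enough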
proKLK7 act conf = proKLK7 activation, confirmation | activation, % at 7 µM | shares compounds with proKLK7 act | AID 686949 | 3,200 tested, 68% active | purified proKLK7, EDANS-DABCYL substrate fluorescence; scaled: vehicle 0, mature enzyme 100;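 active = activation, as change over the incubation, above the mean of all tested compounds plus 3 SD, cut at about 13% in these data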
EDANS interfere = counter-screen for kallikrein-7 activators: EDANS-DABCYL optical interference. EDANS-DABCYL substrate fluorescence interference, no enzyme, 4 h; solvent 0%, active enzyme control 100%. activation, % at 7 µM. 3,200 tested, 80% active. shares compounds with proKLK7 act;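 active = activation above the all-compound mean plus 3 SD, ignoring values outside control-based bounds, cut at about 4.8% in these data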;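 note: value is the 4 h activation minus the activation read at time zero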
EDANS interf = EDANS fluorescence interference in dose response, no enzyme | shares compounds with proKLK7 act | EDANS-DABCYL peptide fluorescence interference | EC50, µM | 250 tested, 20% active | AID 720493;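 active = compounds that raise the fluorescence signal in this interference counterscreen, with EC50 at or below 10 µM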;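 note: intact quenched peptide substrate alone read at 355 nm excitation and 520 nm emission; signal is fluorescence gain from T0 to T4 after four hours at room temperature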
Starred values were filed as active, the others as inactive; i = inactive; · = not tested or not shown. Compounds with a hit are over-represented: about 3.4% of the library has one in this group of screens.

SMILES	proKLK7 act	ADAM17 inh	ADAM10 inh	sPLA2-III inh	NRP1-CendR mod	proKLK7 act conf	EDANS interfere	others
CC(C)N1CCc2c(sc(NC(=O)C(F)(F)F)c2-c2nc3ccccc3s2)C1	·	-115	-413	-11	·	·	·
C=C(C)Cn1c2ccc(NC(=O)CCc3cccnc3)cc2c(=O)n1C	21*	-437	i	0	8	23*	26*
CC(=O)Nc1ccc(S(=O)(=O)C(C#N)c2nc3ccccc3nc2NCCO)cc1 (stereo not given)	64*	i	i	0	-27	66*	73*
CCOC(=O)[C@]12CCCC=C1N(CCc1ccc(Cl)cc1)C(=O)[C@@H]2CC(=O)NCCC(C)C	1	3	11	-9	·	·	·
CN(C(=O)c1ccccc1OCC(=O)Nc1ccc(Br)cc1)c1ccccc1	0	3	7	-5	·	·	·
O=C(NCCc1ccccc1Cl)[C@@H]1CCCN1C(=O)[C@@H](NS(=O)(=O)c1ccc(F)cc1F)C1CCCCC1	-1	4	-4	1	·	·	·
COC(=O)c1cc2c(c3c4cc(C)ccc4n(S(=O)(=O)c4cccc(C)c4)c13)C(=O)N(Cc1ccccc1OC)C2	-1	3	3	3	·	·	·
CCOC(=O)N1CCC(NC(=O)c2ccc3c(c2)N(C)CCS3)CC1	51*	i	i	0	-9	66*	73*
S=C(NCc1ccccc1)NCc1ccc(CNC(=S)NCc2ccccc2)cc1	0	8	10	-54	-9	·	·
O=C(CC(SCCO)c1ccc2c(c1)OCO2)c1ccco1 (stereo not given)	17*	-1	0	4	11	48*	46*
CCC(C)N(C(=O)CSc1nnc(-c2cc(OC)c(OC)c(OC)c2)o1)C(C)CC (stereo not given)	-1	-3	-5	2	·	·	·
CCCCCC(=O)Nc1c(-c2ccc(OC)cc2)c(=O)c2ccccc2n1C	17*	-141	-436	9	2	3	1
NC(=O)c1cc2ccc(O)cc2oc1=NCc1ccccc1	69*	i	i	0	19	117*	125*
Cc1ccc(NC(=O)CN(C)C(=O)C(c2ccccc2)c2ccccc2)cc1	0	-4	-2	-10	-1	·	·
CC(C)(C)OC(=O)CN1c2cccc3cccc(c23)S1(=O)=O	13*	-71	-163	-1	-2	6	13*
Nc1nccnc1C(=O)OCc1nc2sc3c(c2c(=O)[nH]1)CCCC3	49*	-47	-144	16	-32	89*	75*	EDANS interf=6.5*
Cc1cc(Nc2cccc(Cl)c2)nc(-c2ccccc2O)n1	265*	-4	-22	-1	6	77*	105*
S=C(NCc1ccccn1)Nc1cccc(Cl)c1	0	-3	0	5	2	·	·
COc1ccc(-c2ccnc3cc(C(=O)O)nn23)cc1	13*	-142	-414	7	1	34*	32*
COC(=O)N1CCCC1c1cccc2[nH]cc(C)c12 (stereo not given)	-1	-6	-12	-10	·	·	·
CC1(C)C=C2C(N(CC3CC3)C(=N)N2C(=O)OCc2ccccc2)n2c(=O)n(-c3ccccc3)c(=O)n21 (stereo not given)	·	-5	-20	0	·	·	·
CCNC(=O)/C(C#N)=C/c1c(N2CCN(c3ccccc3)CC2)nc2ccccn2c1=O	14*	-280	i	14	4	19*	16*	EDANS interf=i
Cc1cccc(-c2cccc3c4c([nH]c23)[C@@H]2C[C@H](N(C)C(=O)c3ccccc3C)[C@H]([C@H](C)O)CN2CC4)c1	2	-19	-71	2	·	·	·
CC1(C)Oc2ccc3ccc(=O)oc3c2C(/C=N/O)C1=O (stereo not given)	27*	-24	-86	-3	3	17*	18*
CCOC(=O)c1cc2ccc(OC(=O)c3ccco3)cc2oc1=O	101*	i	i	9	0	668*	659*
